Source: PubChem (University of Kansas High Throughput Screening Laboratory)
mHTT-CaM PPI inh: mutant huntingtin-calmodulin interaction inhibitors – biochemical, AlphaScreen, primary screen; P42858; AlphaScreen His-mHTT/GST-CaM binding, luminescence; inhibition, % at 15 µM; hit rate 3.6% among 190,000
Pf apPOL block: Pf-apPOL inhibitors, biochemical, fluorescence | Recombinant Pf-apPOL, molecular beacon fluorescence, 1.5 h | hit rate 0.25% among 210,000 | inhibition, % at 10 µM
Large screens that a line does not name were inactive. Hits are enriched below; roughly 3.6% of the tested compounds scored in any of these assays. No stated cut-off is given here; in the data, active means inhibition above about 50%; inactive means the rest.

COc1cccc(C=Nc2ccc(S(=O)(=O)Nc3ccc(F)cc3)cc2)c1O	none
Cc1cc(N2CCC(C(=O)NCC(C)C)C2=O)ccc1F (stereo not given)	none
CC(=O)c1cc(C#N)c(SCC(=O)c2ccc(O)c(O)c2)nc1C	mHTT-CaM PPI inh 87.5
CC(C)(C)c1ccc(OCC(O)CN2CCN(CCO)CC2)cc1 (stereo not given)	none
Cn1ccc2c(-c3ccccc3F)cc3c(c21)C1CCC3C1 (stereo not given)	none
Cc1[nH]c(C(=O)N2CCC(CC(=O)NCCC3=CCCCC3)CC2)c(C)c1C	none
OC(COC12CC3CC(CC(C3)C1)C2)CN1CCN(c2cccc(C(F)(F)F)c2)CC1 (stereo not given)	none
O=C(NCc1cccnc1)C1CCN(c2cnn(Cc3ccccc3)c(=O)c2)CC1	none
COc1ccc(C)cc1NCc1ccncc1	none
CCc1nnc2c(NC(=O)Cc3cccs3)cccn12	none
N#Cc1ccccc1NC(=O)CSc1nc2c(cc1C#N)CCC2	none
CCc1ccc(C2CC(c3ccccc3Cl)n3nc(N)nc3N2)cc1 (stereo not given)	none
CCCN1CCN(c2ncc3c(n2)CCN(Cc2cccc(Br)c2)C3)CC1	none
Cc1cc(-c2ccccc2)n(-c2cc(Nc3cccc(C(F)(F)F)c3)ncn2)n1	mHTT-CaM PPI inh 93
O=C1CCCC2=C1C(c1ccc3c(c1)OCO3)C1C(=O)c3ccccc3C1=N2 (stereo not given)	mHTT-CaM PPI inh 55
O=C(NNc1nc(-c2ccccc2)c2cc(Br)ccc2n1)C12CC3CC(CC(C3)C1)C2	none
COc1cccc(CNC(=O)C2CCN(c3cc(=O)n(C)c(=O)n3C)CC2)c1	none
COc1ccc(N2C(=O)CSC2c2ccc([N+](=O)[O-])cc2)c(OC)c1 (stereo not given)	none
COc1ccc(-c2ccccc2[C@H]2[C@@H]3C=CCC[C@@]3(C)C(=O)N2Cc2ccccc2)cc1	mHTT-CaM PPI inh 67
COc1ccc(-c2cc3nc4c(c(=O)n3[nH]2)CN(C(=O)c2ccccc2)CC4)cc1	none
COc1ccccc1/C=C/CN1CCN(c2ccccc2)CC1	none
Cc1ccccc1C(=O)NC1CCN(c2ccccc2C(=O)N(C)C(C)C)CC1	none
O=C(/C=C/c1ccccc1)Nc1c2c(nn1-c1ccc(F)cc1)CSC2	mHTT-CaM PPI inh 76
COc1cc(C(=O)Nc2c3c(nn2-c2ccccc2)CSC3)cc(OC)c1OC	none
CCOc1ccc(C(C)NC=O)cc1 (stereo not given)	none
O=C(CN1CCN(Cc2ccccc2)CC1)N1CCCc2c1c(=O)oc1ccc(O)cc21	mHTT-CaM PPI inh 57
O=C(NC1CC1)c1ccc(N2CCC(NCc3ccc(F)cc3)C2)nc1 (stereo not given)	none
O=S(=O)(c1cccs1)n1cnc2ccccc21	none
N#CC1=C(N)Oc2n[nH]c(-c3ccccc3)c2C1c1ccc2c(c1[N+](=O)[O-])OCO2 (stereo not given)	mHTT-CaM PPI inh 51
COc1ccc(C)cc1N1C(=O)NC2CC1(C)Oc1ccccc12 (stereo not given)	none
NC1=C(Nc2ccccc2)C(=O)c2ccccc2C1=O	mHTT-CaM PPI inh 93.4
COc1cccc2ccc(C3C(=O)c4ccccc4C3=O)nc12	none
CC(=O)NCCc1csc(C2CCCN(C(=O)c3cnccn3)C2)n1 (stereo not given)	none
CC(C)NC(=O)N1CCCC(c2cccc(C(=O)N3CCCCC3)c2)C1 (stereo not given)	none
Cc1cc(C)nc(SCc2nc(-c3ccccc3)no2)n1	none
CCS(=O)(=O)c1ccc(CC(=O)Nc2nnc(-c3ccccc3Cl)o2)cc1	mHTT-CaM PPI inh 68
CCN1CCN(CC2CCN(S(=O)(=O)Cc3cccc(Cl)c3)CC2)CC1	none
COC(=O)C1CN(Cc2ccc(F)cc2)CCS(=O)(=O)N1Cc1ccc(C)cc1 (stereo not given)	mHTT-CaM PPI inh 50
Cc1ccccc1OCC(=O)Nc1ccc2oc(-c3ccncc3)nc2c1	mHTT-CaM PPI inh 70
O=C(CSc1cn(Cc2cccc(F)c2)c2ccccc12)N1CCCCC1	none
COc1ccc(Cl)cc1S(=O)(=O)N(CCc1cccs1)Cc1ccco1	none
CCN(CC)C(=O)CC(c1ccc(OC)cc1)c1c(OC)cc(OC)c2ccc(=O)oc12 (stereo not given)	none
Cn1ncc(N2CCCC(C(=O)NCCCN3CCCC3=O)C2)cc1=O (stereo not given)	mHTT-CaM PPI inh 100
O=C(Cn1cc([N+](=O)[O-])nc1[N+](=O)[O-])Nc1cc(Oc2ccccc2)cc([N+](=O)[O-])c1	mHTT-CaM PPI inh 51
CC1(C)CC(=O)C2=C(C1)N=C1c3ccccc3C(=O)C1C2c1cc([N+](=O)[O-])ccc1O (stereo not given)	mHTT-CaM PPI inh 53
COc1ccc(NCC(O)Cn2c(C)c(C)c3ccccc32)cc1 (stereo not given)	mHTT-CaM PPI inh 57
CC(C)(C)N=C1Nc2ccccc2NC12CCCN(C(=O)Cc1ccccc1F)C2 (stereo not given)	mHTT-CaM PPI inh 65
CCSc1ccsc1C1C(C#N)=C(N)N(c2ccc([N+](=O)[O-])cc2)C2=C1C(=O)CCC2 (stereo not given)	mHTT-CaM PPI inh 51.0
O=C(O)c1cc(N2C(=O)C3C4c5ccccc5C(c5ccccc54)C3C2=O)ccc1Cl (stereo not given)	none
Cc1sc2nc(C)n(Cc3ccc(C(F)(F)F)cc3)c(=O)c2c1C	mHTT-CaM PPI inh 88
O=C(c1c(F)cccc1F)N1CCN=C1SCc1ccc([N+](=O)[O-])cc1	none
COc1ccc(CNC(=O)CN2CCN(C(=O)Nc3ccccc3)CC2=O)cc1	none
CC(C)c1cc(C2CCCN2C(=O)c2cc(-c3ccccc3)on2)on1 (stereo not given)	none
CCOc1cc(C(=O)Nc2c3c(nn2-c2ccccc2C)CSC3)cc(OCC)c1OCC	none
Nc1ccc2nc(-c3ccc(-c4nc5ccc(N)cc5[nH]4)cc3)[nH]c2c1	Pf apPOL block 68
S=C(Nc1ccc2c(c1)OCCO2)Nc1ccc2[nH]ccc2c1	none (no result: mHTT-CaM PPI inh)
O=C(Nc1ccccc1)Nc1cccnc1N1CCC(C(F)(F)F)CC1	none (no result: mHTT-CaM PPI inh)
O=C(Nc1nnc(-c2ccco2)o1)C1c2ccccc2Oc2ccccc21	none
Clc1ccc(-c2csc(=Nc3ccccc3)n2CCCN2CCOCC2)cc1	mHTT-CaM PPI inh 98
COc1ccc(N2C(=O)c3ccccc3NC2c2ccc(N(C)C)cc2)cc1 (stereo not given)	none
CCN(CC)CCNc1cc(C(F)(F)F)c(C#N)c2nc3ccccc3n12	none
COc1cccc(C2C(C(=O)Nc3nc4ccccc4s3)=C(C)NC3=C2C(=O)CCC3)c1OC (stereo not given)	none
CCn1cc2c3c(cccc31)CN(C(=O)c1ccccc1F)CC2	mHTT-CaM PPI inh 56
